Assay outcomes from PubChem BioAssay.
Calb biofilm kill – kills Candida albicans biofilms; C. albicans biofilm + clotrimazole, Alamar Blue; inhibition, % at 6 µM; hit rate 0.14% among 85,000;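 active = inhibition above 20%; inactive = inhibition below 20%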;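 also: preformed 24 hr biofilms exposed to compound for 48 hr; 0% = biofilm without compound and 100% = blank killed by clotrimazole plus chlorhexidine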
ERa SRC1 inh – blocks coactivator binding to human estrogen receptor alpha. AID 629. inhibition, % at 25.6 µM. P03372. TR-FRET ER-alpha LBD / SRC-1 peptide, estradiol-bound. hit rate 1.7% among 86,000; in the data active = inhibition above about 50%;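 also: 0% = receptor plus peptide control and 100% = peptide only without receptor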
Target sequence (P03372 whole entry, looked up, the tested form may be a part): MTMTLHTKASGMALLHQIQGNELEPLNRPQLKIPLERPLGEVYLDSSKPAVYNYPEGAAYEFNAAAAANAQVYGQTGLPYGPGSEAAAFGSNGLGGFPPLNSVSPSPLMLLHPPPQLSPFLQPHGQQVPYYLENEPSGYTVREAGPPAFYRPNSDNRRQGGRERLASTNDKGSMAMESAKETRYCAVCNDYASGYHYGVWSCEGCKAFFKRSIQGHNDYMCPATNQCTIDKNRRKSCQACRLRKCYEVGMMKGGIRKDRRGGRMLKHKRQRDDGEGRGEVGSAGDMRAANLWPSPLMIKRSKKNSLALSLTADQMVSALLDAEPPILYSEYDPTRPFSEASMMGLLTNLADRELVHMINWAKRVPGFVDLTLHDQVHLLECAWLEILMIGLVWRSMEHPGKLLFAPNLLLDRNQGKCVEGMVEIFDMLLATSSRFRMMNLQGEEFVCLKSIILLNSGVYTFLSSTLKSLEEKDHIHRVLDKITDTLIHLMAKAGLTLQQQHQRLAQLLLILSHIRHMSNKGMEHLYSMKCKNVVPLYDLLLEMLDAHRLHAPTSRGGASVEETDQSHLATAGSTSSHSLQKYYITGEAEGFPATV
ERa SRC1 pot – ER-alpha (human) coactivator binding potentiation | TR-FRET ERalpha-LBD/SRC-Cy5 coactivator binding, 2 h; 100 = basal binding, no effect | coactivator binding (% of control), % at 25.6 µM | hit rate 1.3% among 86,000 | AID 639; in the data active = activity above about 200%;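 also: binding measured in presence of low estradiol as agonist stimulus; 0% = peptide alone without receptor and 100% = receptor with peptide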
ERb coact inh – ER-beta (human) coactivator binding inhibition. inhibition, % at 25.6 µM. Q92731. AID 633. hit rate 1.3% among 86,000. TR-FRET ER-beta LBD / SRC1-Cy5 peptide binding; receptor agonist-loaded with 1 µM estradiol;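 active = compounds whose percent inhibition of the receptor-coactivator binding signal exceeds about 50% in the single-dose screen, limit read from the data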;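 also: 0% = receptor plus peptide wells without compound and 100% = peptide-only wells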
F-actin modifier – cytoskeleton assembly modification; HUVEC TNFa F-actin phalloidin imaging, high content; inhibition, % at 2 µM; hit rate 0.18% among 91,000;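 active = inhibition above the batch mean plus 3 SD and confirmed as a hit by visual image inspection, cut at about 30% in these data, passing the limit was not always enough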
E-sel TNF inh – TNF alpha driven E-selectin expression inhibition; HUVEC TNFa-induced E-selectin immunofluorescence, high content; inhibition, % at 2 µM; hit rate 0.71% among 120,000; AID 1246;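 active = inhibition above the batch mean plus 3 SD, and confirmed as a hit on visual image review, cut at about 43% in these data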;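 also: 0% = TNF-stimulated DMSO wells and 100% = unstimulated control wells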
An asterisk follows results filed as active; · = no result given; + = active, no number; [ ] = another dose, or the depositor's remark. Shown are actives, neighbours in structure and some others; about 2.9% of the full set was active somewhere.

SMILES	Calb biofilm kill	ERa SRC1 inh	ERa SRC1 pot	ERb coact inh	F-actin modifier	E-sel TNF inh
CSc1nc(N)c(C#N)c(-c2ccc(Cl)cc2)c1C#N	2	42	255*[fluorescence artefact?]	34	-1	·
CCOC(=O)C1CCN(C(=O)Nc2ccccc2Cl)CC1	6	1	119	-8	·	-40
O=c1c(=O)n(O)c2ccccc2n1O	·	-1	109	2	-1	-7
CC(=O)c1cccc(NC(=S)NC2CCCCC2)c1	·	·	·	·	·	15
Cc1cccc(NS(=O)(=O)c2cc(C(=O)N3CCOCC3)ccc2Cl)c1	·	·	·	·	·	41
COCCCNC(CC(=O)Nc1ccccc1C(=O)OC)C(=O)O (stereo not given)	7	-6	118	-9	2	60*
CCCSc1nc2c(cnn2-c2ccc(Cl)cc2)c(=O)[nH]1	·	·	·	·	-6	6
O=C(CSc1nnc(-c2ccc(S(=O)(=O)N3CCCC3)cc2)o1)N1CCCC1	6	1	107	2	13	-5
COc1ccc(Br)cc1/C=c1\sc2nc(-c3ccco3)nn2c1=O	3	·	·	·	·	·
O=C(CN1CCN(CC(=O)Nc2ccc(OCc3ccccc3)cc2)CC1)Nc1ccc(F)cc1	·	·	·	·	41	64*
COc1ccc(-c2ccc(-c3noc(-c4cccc(OC)c4)n3)c(OC)n2)cc1	·	·	·	·	-11	·
N#C/C(=C(/O)COC(=O)Cc1c[nH]c2ccccc12)c1nc2ccccc2[nH]1	6	29	59	11	55	-8
Cc1ccc(S(=O)(=O)N2CCN(C(=O)C3COc4ccccc4O3)CC2)cc1C (stereo not given)	9	-2	88	-2	9	79*
COCc1cc(C)nc(SCC(=O)Nc2ccc(C)c(C)c2)c1C#N	5	-7	208*[fluorescence artefact?]	3	·	4
CCOC(=O)c1cccc(NC(=O)c2cccs2)c1	4	-3	114	79*	-8	4
c1ccc(-c2ccccc2-n2cnnn2)cc1	8	15	109	21	·	9
CCOC(=O)C1=C(CC)OC(N)=C(C#N)C1c1cc(OC)ccc1OC (stereo not given)	·	·	·	·	·	94*
CCOc1ccccc1NC(=O)N1CCCC(c2nc(-c3ccc(C)o3)no2)C1 (stereo not given)	·	·	·	·	·	-12
CC(=O)Nc1ccc(C(=O)N/N=C/c2ccc(F)cc2)cc1	·	·	·	·	·	-6
Cc1ccc(Cl)c(NC(=O)COC(=O)c2ccccc2C(=O)c2ccc(Cl)c([N+](=O)[O-])c2)c1Cl	·	·	·	·	·	98*
Cc1nc(OCC(=O)c2ccc(Cl)cc2)c(C#N)c2c1COC(C)(C)C2	4	2	773*[fluorescence artefact?]	-9	1	-1
COc1ccc(C(=O)N2CCC(C(=O)Nc3ccccc3OC)CC2)cc1	0	-14	223*[fluorescence artefact?]	-15	13	·
CCOC(=O)N1CCN(C(=O)CSc2ccc3nnc(-c4ccccn4)n3n2)CC1	·	·	·	·	·	-15
CCOC(=O)CSc1nc(N)c(C#N)c(-c2ccc(OC)cc2)c1C#N	·	14	258*[fluorescence artefact?]	35	-11	·
NC(=O)c1ccsc1NC(=O)COC(=O)Cc1ccsc1	2	55*[fluorescence artefact?]	71	60*	10	-32
SMILES	Calb biofilm kill	ERa SRC1 inh	ERa SRC1 pot	ERb coact inh	F-actin modifier	E-sel TNF inh
O=c1c2c3c(sc2nc2n1CCC2)CCC3	6	2	132	3	37*	4
CCc1ccc(S(=O)(=O)c2n[nH]n3c2nc(=O)c2ccccc23)cc1	6	6	560*[fluorescence artefact?]	7	14	16
CC1CCC(n2c(=S)[nH]c3ccccc3c2=O)CC1 (stereo not given)	6	-9	218*[fluorescence artefact?]	18	-1	6
COC(=O)COc1ccc(S(=O)(=O)Nc2ccc3c(c2)OCO3)cc1Cl	5	6	101	8	15	-17
COc1ccc(-c2nnc(SCC(=O)NC(=O)NCc3ccccc3)o2)cc1	4	21	312*[fluorescence artefact?]	8	12	11
Cc1nc(SCC(=O)NCc2ccccc2)c2oc3ccccc3c2n1	-2	0	+[fluorescence artefact?]	-12	-8	5
Cc1ccc(C(=O)CC(=O)c2cccc(F)c2)c(O)c1	·	·	·	·	-12	-11
COc1ccc(-c2ccc(-c3noc(C4CCCCC4)n3)c(OC)n2)cc1	-3	-2	134	-9	25	9
Cc1ccc(C2(C)NC(=O)N(CCOc3ccccc3)C2=O)cc1 (stereo not given)	6	9	105	11	23	82*
O=C(CSc1nnc(-c2cccc(Cl)c2)o1)Nc1ccc2c(c1)OCCO2	8	54*[fluorescence artefact?]	145	22	-3	21
CC(C)(C)OC(=O)N1CCN(c2ccc(NC(=O)Cn3nnc(-c4ccccc4)n3)cc2)CC1	4	31	44	50*	-43	2
CCCCOc1ccc(-c2c(C#N)c(N)nc(SCC(N)=O)c2C#N)cc1	1	42	271*[fluorescence artefact?]	41	-73	9
COc1ccc(C(=O)Cn2nnc(-c3ccccc3NC(=O)c3ccco3)n2)cc1	3	9	177	-6	0	·
Cc1cc(NC(=O)CSc2nnc3c4c(C)c(C)sc4ncn23)no1	0	10	177	14	-2	69*
COC(=O)c1ccc(CSc2nc3c(cnn3-c3ccc(Cl)cc3)c(=O)[nH]2)o1	7	-37	343*[fluorescence artefact?]	-12	4	1
Cc1ccc(NC(=O)CN(C)c2ccc(S(=O)(=O)N3CCN(C)CC3)cn2)cc1	8	-66	481*[fluorescence artefact?]	5	-39	·
CCn1ncc(C2=NOC(C(=O)Nc3cccc(C(C)=O)c3)C2)c1C (stereo not given)	4	-39	96	-22	9	·
Cc1ccccc1C(=O)c1cccn1CC(=O)NCc1ccco1	7	8	96	20	17	62*
Nn1c(SCC(=O)NC(=O)NCc2ccccc2)nnc1C1CC1	9	-6	118	81*[fluorescence artefact?]	-5	6
Cc1ccccc1C(=O)Nc1ccccc1C(=O)N/N=C\c1ccco1	·	·	·	·	-13	-18
O=C(CCC1CCCCC1)N1CCN(Cc2ccc3c(c2)OCO3)CC1	12	-4	100	1	-3	-1
COc1ccc(-c2ccc(-c3noc(-c4ccccc4C)n3)c(OC)n2)cc1	6	-3	230*[fluorescence artefact?]	23	3	22
CCn1cc(C(=O)N=c2sc3ccccc3n2C)c(=O)c2ccc(C)nc21	9	25	250*	7	1	-8
COC(=O)C1=C(C)NC(C)=C(C(=O)OC)C1C(=O)OCC(=O)N1c2ccccc2CC1C (stereo not given)	2	-2	86	26	-9	7
CCCCNC(=O)c1onc(CCl)c1C(=O)OC	·	·	·	·	-21	-13
COc1ccc(-c2nc(-c3ccc(Br)cc3)no2)c(OC)c1	0	13	206*[fluorescence artefact?]	9	2	-6
COc1cc(OC)cc(-c2nnc(SCC(=O)Nc3cc(C)on3)o2)c1	5	-19	393*[fluorescence artefact?]	-11	16	-7
O=C(NCc1ccco1)C1Cc2ccccc2CN1C(=O)c1ccco1 (stereo not given)	·	·	·	·	·	27
